Measured values as given in PubChem BioAssay AID1159580 (chemical genetic matrix, 2015).
The campaign covered roughly 5,500 compounds. About 2,000 (36%) were called active. Not shown: some 18% with an inconclusive outcome. Cut-off read from the data, not from the text of the source: active = normalized growth mostly below about 0.91 (no sharp cut-off); inconclusive = no clear call, values can overlap the other calls; inactive = mostly above about 0.92. This is one part of the list.

Assay: chemical genetic growth profiling, strain panel (AID 1159580);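 note: tested at 20 µM; growth read once vehicle control cultures reached saturation at 30 °C; 1 = growth at the plate median or of vehicle wells; lower values mean less growth of the strain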
Conditions: S. cerevisiae deletion strains, growth OD

Measured: normalized growth

C=C[C@@]1(C)CC(=O)[C@@]2(O)[C@](C)(O1)[C@@H](O)[C@@H](O)C1C(C)(C)CC[C@H](O)[C@@]12C (stereo partly drawn)
inactive: locus YHR030C, strain SLT2, active compounds read low 0.962 | locus YHR079C, strain IRE1, active compounds read low 0.971 | locus YJL095W, strain BCK1, active compounds read low 0.989 | locus YJR066W, strain TOR1, active compounds read low 0.957 | locus YLR113W, strain HOG1, active compounds read low 0.992 | locus YNL183C, strain NPR1, active compounds read low 0.995 | locus YOR231W, strain MKK1, active compounds read low 0.992 | locus YPL256C, strain CLN2, active compounds read low 0.976
